According to PubChem BioAssay:
Calls of active or inactive are those of the source. Unless noted, no rule for the calls is given here.

What was measured:
[1] = system: Wnt5a (protein binding on small-molecule microarray); experiment: small molecules binding Wnt5a protein – biophysical, small-molecule microarray, 635/667 nm fluorescence, primary screen (AID 1142); conditions: 635 nm fluorescence, higher = more signal;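 also: fluorescence read at 667 nm with signal to noise per printed feature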
[2] = ATP-based viability of Huh7 replicon cells – cell-based, CellTiter-Glo luminescence, basal, 48 h, cytotoxicity control for HCV replication inhibitor project, primary screen (AID 1143); conditions: higher = more signal, called active from +8 up or from −8 down;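 also: Huh7 hepatoma cells carrying a hepatitis C replication reporter with no stimulus; test concentration not given here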
[3] = Pseudomonas biofilm growth suppression – PAO1 strain, BacTiter-Glo luminescence, LB-PBS, primary screen (AID 1144); conditions: P. aeruginosa PAO1 biofilm, 12 h, higher = more signal
[4] = basal CRE-LacZ reporter activity in PC12 – cell-based, unstimulated, primary screen (AID 1145); conditions: no forskolin, luminescence, 4.5 h, higher = more signal, called active from +8 up or from −8 down
[5] = forskolin-driven CRE-LacZ activity in PC12 – cell-based, CRE-LacZ reporter, forskolin-stimulated, primary screen (AID 1146); conditions: luminescence, 4.5 h, higher = more signal, called active from +8 up or from −8 down;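 also: PC12 cells with 6xCRE LacZ reporter stimulated by forskolin 10 µM; beta-galactosidase reporter signal reflecting CREB driven transcription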
[6] = biological target: Streptavidin (Streptomyces avidinii) (UniProt P22629); experiment: compounds binding control protein streptavidin – biophysical, small-molecule microarray, 635/667 nm fluorescence, artefact control for SMM compound annotation, primary screen (AID 1147); conditions: higher = more signal;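 also: signal reflects streptavidin binding to arrayed compounds as a control protein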
Streptavidin (Streptomyces avidinii), sequence (P22629 whole entry, looked up): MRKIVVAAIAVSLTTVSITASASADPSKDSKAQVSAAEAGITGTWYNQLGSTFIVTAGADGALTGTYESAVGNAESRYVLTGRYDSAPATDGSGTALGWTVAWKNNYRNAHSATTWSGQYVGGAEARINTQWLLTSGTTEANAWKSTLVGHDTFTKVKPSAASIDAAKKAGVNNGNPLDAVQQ

[7] = probe aInhba binding on compound microarray – biochemical, small-molecule microarray, 635/667 nm fluorescence, primary screen (AID 1148); conditions: higher = more signal;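 also: score merges 667nm spot fluorescence with signal-to-noise for antibody binding to printed compounds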
Torsin-1A (Homo sapiens) [8] = biological target: Torsin-1A (Homo sapiens) (UniProt O14656); experiment: TOR1A wild-type binding on microarray – cell lysate, small-molecule microarray, lysate, 635/667 nm, primary screen (AID 1149); conditions: COS7 hTOR1A-WT lysate, 635 nm fluorescence, higher = more signal
Torsin-1A (Homo sapiens), sequence (O14656 whole entry, looked up): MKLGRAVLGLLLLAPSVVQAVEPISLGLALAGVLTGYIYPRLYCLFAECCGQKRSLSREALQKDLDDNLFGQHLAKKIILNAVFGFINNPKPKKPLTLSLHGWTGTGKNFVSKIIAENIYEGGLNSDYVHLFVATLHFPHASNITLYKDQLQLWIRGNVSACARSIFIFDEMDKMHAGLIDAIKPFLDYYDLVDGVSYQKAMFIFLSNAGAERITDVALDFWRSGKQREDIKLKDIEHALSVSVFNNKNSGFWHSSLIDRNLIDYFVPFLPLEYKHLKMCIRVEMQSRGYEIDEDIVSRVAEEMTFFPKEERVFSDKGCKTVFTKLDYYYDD

Torsin-1A (Homo sapiens) [9] = biological target: Torsin-1A (Homo sapiens) (UniProt O14656); experiment: torsin A mutant lysate binding on microarrays – cell lysate, small-molecule microarray, COS7 lysate, 635/667 nm fluorescence, primary screen (AID 1150); conditions: COS7 hTOR1A mutant lysate, 635 nm fluorescence, higher = more signal;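 also: score pools 667 nm emission and signal to noise measuring lysate protein binding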
[10] = system: Sonic hedgehog protein (Shh); experiment: Sonic hedgehog microarray binding compounds – biochemical, small-molecule microarray, 635/667 nm fluorescence, primary screen (AID 1151); conditions: 635 nm fluorescence, higher = more signal;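 also: Shh protein binding to compounds spotted on small-molecule microarray slides; score combines spot fluorescence intensity with signal-to-noise across triplicate slides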
[11] = optical density shifts of acrAB sulA E. coli – strain DRC41, OD650, 48 h, E. coli filamentation inducer project, primary screen (AID 1152); conditions: higher = more signal, called active from +8 up or from −8 down;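 also: E. coli MC1000 strain DRC41 lacking acrAB efflux pump and sulA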
[12] = probe aLefty1 binding on compound microarray – biochemical, small-molecule microarray, 635/667 nm fluorescence, primary screen (AID 1153); conditions: higher = more signal;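 also: score merges spot fluorescence with signal-to-noise ratio from the scanned slide images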
[13] = plasmodial surface anion channel blockers, osmotic lysis – cell-based, P. falciparum Indochina, OD700, 1 h, primary screen (AID 1154); conditions: P. falciparum Indochina infected RBC osmotic lysis, higher = more signal, called active from +8 up or from −8 down
[14] = plasmodial surface anion channel blockers, osmotic lysis – cell-based, P. falciparum Indochina, OD700, 2 h, primary screen (AID 1155);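 also: lysis reports solute entry through the parasite surface anion channel PSAC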; conditions: P. falciparum Indochina infected erythrocytes, higher = more signal, called active from +8 up or from −8 down
[15] = changes in parasitized red cell lysis, either direction – P. falciparum Indochina, OD700, 3 h, PSAC antagonist project, primary screen (AID 1156); conditions: P. falciparum-infected erythrocytes, osmotic lysis, higher = more signal, called active from +8 up or from −8 down
[16] = plasmodial surface anion channel blockers, osmotic lysis – cell-based, P. falciparum Indochina, OD700, 18 h, primary screen (AID 1157); conditions: P. falciparum Indochina infected erythrocytes, osmotic lysis OD700, 18 h; higher = more signal, called active from +8 up or from −8 down
[17] = S6 kinase pathway phospho-S6 level changes – cell-based, A549, cytoblot, luminescence, serum-stimulated, primary screen (AID 1158); conditions: 5 h, higher = more signal;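 also: serum-stimulated A549 lung adenocarcinoma cells; signal is phosphorylated S6 detected by cytoblot immunostaining with HRP secondary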
[18] = biological target: NADPH oxidase 2 (Homo sapiens) (UniProt P04839); experiment: compounds shifting NOX2 Amplex Red fluorescence – cell-based, HEK293-NOX2, PMA-stimulated, NOX inhibitor project, primary screen (AID 1159); conditions: 45 min, higher = more signal, called active from +8 up or from −8 down; also: test concentration not given here
NADPH oxidase 2 (Homo sapiens), sequence (P04839 whole entry, looked up): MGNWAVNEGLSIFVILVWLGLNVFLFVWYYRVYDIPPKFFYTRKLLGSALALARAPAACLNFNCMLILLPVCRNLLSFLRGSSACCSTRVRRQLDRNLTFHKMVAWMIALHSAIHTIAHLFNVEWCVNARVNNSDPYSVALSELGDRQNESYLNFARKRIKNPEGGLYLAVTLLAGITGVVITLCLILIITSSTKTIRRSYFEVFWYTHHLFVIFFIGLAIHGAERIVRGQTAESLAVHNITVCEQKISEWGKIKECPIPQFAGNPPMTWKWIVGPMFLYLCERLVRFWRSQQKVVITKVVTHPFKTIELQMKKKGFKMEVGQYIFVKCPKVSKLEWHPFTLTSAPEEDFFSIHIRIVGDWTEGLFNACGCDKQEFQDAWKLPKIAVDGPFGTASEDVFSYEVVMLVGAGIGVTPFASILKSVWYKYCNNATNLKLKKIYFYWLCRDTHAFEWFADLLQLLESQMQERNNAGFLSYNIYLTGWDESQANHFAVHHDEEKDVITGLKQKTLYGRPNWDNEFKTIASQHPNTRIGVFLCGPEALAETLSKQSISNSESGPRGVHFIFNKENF

[19] = biological target: NADPH oxidase 4 (Homo sapiens) (UniProt Q9NPH5); experiment: compounds shifting NOX4 Amplex Red fluorescence – cell-based, HEK293-NOX4, tetracycline-induced, NOX inhibitor project, primary screen (AID 1160); conditions: HEK293-NOX4, Amplex Red H2O2 fluorescence, 45 min; higher = more signal, called active from +8 up or from −8 down
NADPH oxidase 4 (Homo sapiens), sequence (Q9NPH5 whole entry, looked up): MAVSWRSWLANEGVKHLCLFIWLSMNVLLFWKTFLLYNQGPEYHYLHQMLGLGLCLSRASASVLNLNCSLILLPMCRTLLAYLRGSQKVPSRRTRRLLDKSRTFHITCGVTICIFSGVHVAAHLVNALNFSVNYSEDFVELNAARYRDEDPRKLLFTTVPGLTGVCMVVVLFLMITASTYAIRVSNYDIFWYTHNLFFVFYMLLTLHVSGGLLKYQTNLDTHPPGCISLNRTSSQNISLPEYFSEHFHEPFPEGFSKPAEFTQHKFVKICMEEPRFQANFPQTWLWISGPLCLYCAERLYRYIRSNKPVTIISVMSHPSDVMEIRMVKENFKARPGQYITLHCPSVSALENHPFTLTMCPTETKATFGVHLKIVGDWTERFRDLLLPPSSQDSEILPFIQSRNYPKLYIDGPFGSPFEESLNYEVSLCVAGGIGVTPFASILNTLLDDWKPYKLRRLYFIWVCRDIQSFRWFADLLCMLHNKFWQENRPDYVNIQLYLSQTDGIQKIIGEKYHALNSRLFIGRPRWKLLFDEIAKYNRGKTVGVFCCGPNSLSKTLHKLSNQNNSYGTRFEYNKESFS

[20] = biological target: NADPH oxidase 5 (Homo sapiens) (UniProt Q96PH1); experiment: compounds shifting NOX5 Amplex Red fluorescence – cell-based, HEK293-NOX5, NOX inhibitor project, primary screen (AID 1161); conditions: HEK293-NOX5, ionomycin, 45 min, higher = more signal
NADPH oxidase 5 (Homo sapiens), sequence (Q96PH1 whole entry, looked up): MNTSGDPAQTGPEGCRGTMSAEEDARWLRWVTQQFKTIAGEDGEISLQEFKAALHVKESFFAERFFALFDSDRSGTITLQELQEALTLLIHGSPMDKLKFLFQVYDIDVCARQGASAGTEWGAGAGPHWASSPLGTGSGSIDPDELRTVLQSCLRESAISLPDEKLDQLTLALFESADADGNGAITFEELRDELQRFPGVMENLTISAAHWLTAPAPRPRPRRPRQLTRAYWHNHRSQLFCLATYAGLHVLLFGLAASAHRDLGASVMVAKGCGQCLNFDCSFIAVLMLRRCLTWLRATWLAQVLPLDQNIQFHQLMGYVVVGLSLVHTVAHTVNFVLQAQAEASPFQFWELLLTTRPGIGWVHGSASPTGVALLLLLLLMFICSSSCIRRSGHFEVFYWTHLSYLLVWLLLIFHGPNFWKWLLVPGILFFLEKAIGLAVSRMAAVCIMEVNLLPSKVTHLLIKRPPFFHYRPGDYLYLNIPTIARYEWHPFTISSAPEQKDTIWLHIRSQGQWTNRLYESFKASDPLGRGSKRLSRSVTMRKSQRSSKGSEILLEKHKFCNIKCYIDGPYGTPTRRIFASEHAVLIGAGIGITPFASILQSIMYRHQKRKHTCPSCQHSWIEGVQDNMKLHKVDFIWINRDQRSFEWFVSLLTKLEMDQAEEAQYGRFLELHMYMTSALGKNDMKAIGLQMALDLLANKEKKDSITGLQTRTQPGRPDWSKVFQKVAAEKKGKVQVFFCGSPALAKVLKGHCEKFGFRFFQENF

SMILES | composite z-score [1] | z-score [2] | z-score [3] | z-score [4] | z-score [5] | composite z-score [6] | composite z-score [7] | composite z-score (Torsin-1A (Homo sapiens) [8]) | composite z-score (Torsin-1A (Homo sapiens) [9]) | composite z-score [10] | z-score [11] | composite z-score [12] | z-score [13] | z-score [14] | z-score [15] | z-score [16] | z-score [17] | z-score [18] | z-score [19] | z-score [20]
CC(C)(C)OC(=O)CC[C@@]1(C(=O)N2CCCCC2)N=C(c2ccc(OCCCO)cc2)O[C@@H]1c1ccccc1N=[N+]=[N-] | 0.258 | -2.66 (inactive) | -0.197 (inactive) | 0.227 (inactive) | -1.62 (inactive) | 2.05 | 0.401 | 0.332 | 0.827 | 0.292 | 1.71 (inactive) | 0.432 | 30.3 (active) | 29.3 (active) | 2.26 (inactive) | 8.44 (active) | -0.0394 | -2.98 (inactive) | 1.03 (inactive) | -1.47
Cc1ccc(S[C@]2(C(=O)O)CC(=O)N(C3CCCCC3)[C@@H]2c2ccc(CO)cc2)cc1 | 0.219 | -0.0359 (inactive) | -0.78 (inactive) | -0.116 (inactive) | -0.337 (inactive) | 1.28 | 0.112 | -0.284 | -0.249 | -0.265 | 0.858 (inactive) | -0.672 | 2.06 (inactive) | 0.0744 (inactive) | 0.854 (inactive) | 0.0854 (inactive) | -0.158 | 1.09 (inactive) | 0.585 (inactive) | 0.763
C=CCC(OC(C)=O)[C@@H]1[C@@H](N(Cc2cccc3ccccc23)C(=O)Cc2ccc(F)cc2)c2cc(OCCCO)ccc2N1C(=O)Cc1ccc(OC)cc1 (stereo not given in full) | -0.0124 | -0.627 (inactive) | -0.945 (inactive) | -0.579 (inactive) | -0.374 (inactive) | 0.227 | -0.102 | -0.149 | -0.137 | 0.309 | 1.44 (inactive) | 0.0789 | 0.922 (inactive) | -0.262 (inactive) | -0.0628 (inactive) | -0.545 (inactive) | 1.36 | -0.973 (inactive) | 0.113 (inactive) | 0.743
CC(C)C[C@@H]1NC(=O)[C@@H]2C[C@H](C(=O)NCc3ccc(F)cc3)[C@H](c3ccc(O)cc3)N2C1=O | 0.187 | -0.393 (inactive) | -0.0526 (inactive) | -0.26 (inactive) | -0.101 (inactive) | -0.419 | -0.118 | 0.483 | 0.44 | 1.46 | 0.227 (inactive) | -0.0559 | 1.46 (inactive) | 0.328 (inactive) | -1.64 (inactive) | 0.424 (inactive) | 0.0668 | 0.468 (inactive) | -0.106 (inactive) | 1.18
COCCCNC(=O)[C@@]1(Cc2ccccc2CN=[N+]=[N-])N=C(c2ccc(OCCCO)cc2)O[C@H]1c1ccccc1N=[N+]=[N-] | 1.08 | -4.47 (inactive) | -0.867 (inactive) | -0.207 (inactive) | -0.834 (inactive) | 1.37 | 0.786 | 0.0556 | 0.516 | 0.341 | 2.51 (inactive) | 0.0643 | 36.4 (active) | 30.8 (active) | 2.72 (inactive) | 3.1 (inactive) | -0.0478 | 0.0139 (inactive) | 1.3 (inactive) | -1.31
COCCOC(=O)N1C(=O)[C@@]2(c3cc(C#CC4(O)CCCCCC4)ccc31)[C@H](C(=O)NC[C@H](O)c1ccccc1)[C@H]1C(=O)O[C@H](c3ccccc3)[C@H](c3ccccc3)N1[C@@H]2c1ccc(OCCO)cc1 | -0.0894 | -3.38 (inactive) | -0.401 (inactive) | -0.285 (inactive) | 0.0759 (inactive) | -0.0815 | 0.217 | 0.0969 | 0.124 | 1.72 | 1.07 (inactive) | -0.007 | 3.85 (inactive) | 1.58 (inactive) | -1.29 (inactive) | 1.03 (inactive) | 0.0102 | 1.55 (inactive) | 1.01 (inactive) | 0.979
CC(C)N1CC=CC23O[C@@H]4C=CCOC(=O)[C@@H]4[C@H]2C(=O)N(CCCCCCO)[C@@H]3C1=O (stereo not given in full) | -0.301 | -0.0015 (inactive) | -0.839 (inactive) | -0.627 (inactive) | -0.421 (inactive) | -0.665 | -0.097 | -2.54 | -0.976 | 1.08 | 0.864 (inactive) | -0.184 | 0.855 (inactive) | 0.619 (inactive) | 0.343 (inactive) | 0.65 (inactive) | -0.0596 | 0.936 (inactive) | -0.482 (inactive) | 1.26
CN1C(=O)C2C=CC(C(O)COCc3ccccc3)N(Nc3ccccc3)C2C1=O (stereo not given) | 0.122 | 0.631 (inactive) | -0.0726 (inactive) | 1.59 (inactive) | -0.236 (inactive) | 0.37 | -0.018 | -0.24 | 0.162 | 0.0686 | -0.75 (inactive) | 0.167 | 0.625 (inactive) | 0.167 (inactive) | -0.225 (inactive) | 0.63 (inactive) | -1.01 | -2.32 (inactive) | -4.03 (inactive) | -2.63
